Experimental data published in PubChem BioAssay (NCI).
Values joined by “and” are separate entries in the source; they are usually repeats but may differ in a detail not shown here. Equal entries are not always repeated. This is part of a sample that, as a whole, favours compounds with a hit. Of some 79,000 tested, about 15% had one in any assay. Unmarked numbers belong to inactive results. Active and inactive are the calls of the source. Rule as the data show it: active = growth inhibition above about 70%; inactive = the rest.

Columns and labels:
[1] = NCI Yeast Anticancer Drug Screen. Data for the rad50 strain (AID 155);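 also: 0% = growth of vehicle-only cultures of the same strain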; settings: S. cerevisiae rad50 strain growth inhibition, active compounds read high
How it was run: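 A DNA repair-deficient yeast mutant serves as the test organism; compound-induced growth inhibition is calculated against vehicle-treated cells.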

[2] = NCI Yeast Anticancer Drug Screen. Data for the mec2-1 strain (AID 157); settings: S. cerevisiae mec2-1 strain, active compounds read high
How it was run: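 Compounds were applied to mec2-1 yeast cells. Their growth was then compared with that of vehicle-treated cultures to give growth inhibition.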

[3] = NCI Yeast Anticancer Drug Screen. Data for the cln2 rad14 strain (AID 165);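 also: 0% = growth equal to vehicle treated cultures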; settings: S. cerevisiae cln2 rad14 strain, active compounds read high
How it was run: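 Strain: cln2 rad14 yeast, altered in cell cycle control and DNA damage repair. Read-out: growth inhibition vs vehicle.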

[4] = NCI Yeast Anticancer Drug Screen. Data for the bub3 strain (AID 167); settings: S. cerevisiae bub3 mutant strain, active compounds read high
How it was run: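 Inhibition values come from growth of compound-treated mutant yeast normalised to vehicle-treated controls.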

[5] = NCI Yeast Anticancer Drug Screen. Data for the mlh1 rad18 strain (AID 175); settings: S. cerevisiae mlh1 rad18 strain growth inhibition, active compounds read high
How it was run: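 A repair-deficient yeast strain is exposed to test compound, and growth is scored relative to vehicle-treated controls.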

[6] = NCI Yeast Anticancer Drug Screen. Data for the sgs1 mgt1 strain (AID 161);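 also: 0% = growth of cultures given vehicle only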; settings: S. cerevisiae sgs1 mgt1 strain, active compounds read high
How it was run: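 Percent growth inhibition was derived by comparing compound-exposed mutant yeast with vehicle-exposed cultures. The strain carries alterations in DNA damage repair.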

[7] = at 5.0 µM (retest, dose inferred, filed as 0.5)
[8] = at 50.0 µM (retest, dose inferred, filed as 5.0)

Compound	growth inhibition [1, 7]	growth inhibition [1, 8]	growth inhibition ([1]; at 50.0 µM)	growth inhibition [2, 7]	growth inhibition [2, 8]	growth inhibition ([2]; at 50.0 µM)	growth inhibition [3, 7] [%]	growth inhibition [3, 8]	growth inhibition ([3]; at 50.0 µM)	growth inhibition [4, 7] [%]	growth inhibition [4, 8]	growth inhibition ([4]; at 50.0 µM)	growth inhibition [5, 7]	growth inhibition [5, 8]	growth inhibition ([5]; at 50.0 µM)	growth inhibition [6, 7]	growth inhibition [6, 8]	growth inhibition ([6]; at 50.0 µM)
O=C(O)CCn1c2ccccc2c2ccccc21	6%	45%	24.6%	-13%	52%	36.4%	-10	42%	15.1%	-6	61%	55.5%	-4%	49%	66%	–	–	–
CC1([N+](=O)[O-])C(=O)C2(N3CCCCC3)CCCC2C1c1ccccc1 (stereo not drawn)	–	–	–	3%	21%	8.6%	5	-1%	36.2%	1	13%	12%	1%	20%	16.5%	6%	8%	19%
O=[N+]([O-])c1ccc(NS(=O)(=O)c2ccc(Cl)c(Cl)c2Cl)c([N+](=O)[O-])c1	22%	18%	78.2% (active)	24%	21%	42.1%	–	–	–	11	10%	7.15%	22%	20%	75.2% (active)	31%	38%	81% (active)
O=S(=O)(N=S(c1ccc(Cl)cc1)c1ccc(Cl)cc1)c1ccccc1	–	–	–	-8%	5%	-14.4%	9	28%	-32.4%	5	19%	27.2%	0%	10%	12.8%	-1%	12%	4.5%
C/C(=N\NC(=S)N1CCN(c2ccccc2)CC1)c1nccs1	28%	96% (active)	90.5% (active)	56%	98% (active)	91.8% (active)	22	98% (active)	90.9% (active)	63	99% (active)	88.3% (active)	–	–	–	–	–	–
Cc1ccc([N+](=O)[O-])c2c(NCCCN(C)C)c3ccccc3nc12	79% (active)	98% (active)	97% (active)	97% (active)	99% (active)	95.8% (active)	–	–	–	35	97% (active)	87.8% (active)	92% (active)	99% (active)	97% (active)	93% (active)	98% (active)	97.2% (active)
OCC(O)C(O)C(O)C(O)C(O)CO (stereo not drawn)	–	–	1% and 8% and 21.3%	–	–	0.1% and 6.15% and -9.7%	–	–	-45.4% and -8.8% and -1.35%	–	–	17.6% and -3.1% and 37.1%	–	–	10.2% and 22.1% and 10.4%	–	–	16.6% and 21.1% and 25.2%
CCOC(=O)CN1CCC(C(=O)CC2(O)C3(Cl)C4(Cl)C5(Cl)C(Cl)(Cl)C6(Cl)C4(Cl)C2(Cl)C6(Cl)C53Cl)CC1 (stereo not drawn)	30%	98% (active)	98.8% (active)	2%	99% (active)	99.2% (active)	–	–	–	20	98% (active)	99.1% (active)	62%	99% (active)	98.8% (active)	51%	99% (active)	50.5%
C1CCC2[N-]CC3CCCCC3[N-]CC3CCCCC3[N-]CC3CCCCC3[N-]CC2C1.[Cl][Fe]([Cl])([Cl])[Cl].[Fe+6] (stereo not drawn)	–	–	–	10%	98% (active)	98.5% (active)	0	96% (active)	96.8% (active)	-3	97% (active)	97.5% (active)	26%	98% (active)	97.7% (active)	25%	98% (active)	98.5% (active)
CC(C)(C)/C=N/NS(=O)(=O)c1ccccc1	-114%	-146%	-1%	-43%	-43%	-7.35%	-50	-61%	40.5%	-57	-67%	-5.2%	-100%	-108%	4.65%	–	–	–
